Source: PubChem BioAssay (NCI)
About 83,000 compounds went through this panel and 20% of them were active in at least one assay; those are over-represented in the sample as a whole.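 Treatment: one concentration, 48 hours, 96-well format. Scoring: percent growth, with anything below 10 considered active.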 The source made the active and inactive calls.

Assays:
Assay in all cases: NCI-60 one-dose screen, 48 h (100 = growth as untreated, 0 = no growth, -100 = all killed)
HT29 colon = conditions: 10 µM unless noted
SNB-75 CNS = conditions: 10 µM unless noted
SNB-19 CNS = conditions: 10 µM unless noted
U251 CNS = conditions: 10 µM unless noted
PC-3 prostate = conditions: 10 µM unless noted
SK-MEL-5 melanoma = conditions: 10 µM unless noted
UACC-62 melanoma = conditions: 10 µM unless noted
LOX IMVI melanoma = conditions: 10 µM unless noted
SK-MEL-28 melanoma = conditions: 10 µM
SK-MEL-2 melanoma = conditions: 10 µM unless noted

Measured: growth

O=C(N/N=C/c1ccccc1O)C(=O)Nc1ccc(F)cc1
inactive: HT29 colon 40.9% | SNB-75 CNS 85.5% | SNB-19 CNS 53.9% | U251 CNS 33.5% | PC-3 prostate 54.7% | SK-MEL-5 melanoma 55.5% | UACC-62 melanoma 35.1% | LOX IMVI melanoma 27.2% | SK-MEL-28 melanoma 59.4% | SK-MEL-2 melanoma 71.6%

COc1cc(OC)cc(N2C(=O)N(Cc3ccc(C(C)(C)C)cc3)c3ccccc3S2(=O)=O)c1
inactive: HT29 colon 93.7% | SNB-75 CNS 73.9% | SNB-19 CNS 94.7% | U251 CNS 95.9% | PC-3 prostate 84.4% | SK-MEL-5 melanoma 85.8% | UACC-62 melanoma 90.6% | LOX IMVI melanoma 85.1% | SK-MEL-28 melanoma 91.9% | SK-MEL-2 melanoma 88.5%

COC(=O)C1=C(C)NC(C)=C(C(=O)OC)C(N2C(=O)CCC2=O)C1 (stereo not given)
inactive: HT29 colon 98.5% | SNB-75 CNS 77.3% | SNB-19 CNS 99.9% | U251 CNS 87.7% | PC-3 prostate 84.6% | SK-MEL-5 melanoma 102% | UACC-62 melanoma 83.8% | LOX IMVI melanoma 82.4% | SK-MEL-28 melanoma 95.5% | SK-MEL-2 melanoma 99.1%

Cc1cc(Nc2ccc(OCc3ccccc3)cc2)nc2cc(O)ccc12
active: HT29 colon 2.05% | SK-MEL-5 melanoma 9.21%
inactive: SNB-75 CNS 81.6% | SNB-19 CNS 70.5% | U251 CNS 10.2% | PC-3 prostate 53.5% | UACC-62 melanoma 71.7% | LOX IMVI melanoma 13.3% | SK-MEL-28 melanoma 59.2% | SK-MEL-2 melanoma 70.4%

O=C1/C(=C/c2cccc(O)c2)COc2ccc(O)cc21
inactive: HT29 colon 72.7% | SNB-75 CNS 96.4% | SNB-19 CNS 80% | U251 CNS 29.6% | PC-3 prostate 72.7% | SK-MEL-5 melanoma 86.9% | UACC-62 melanoma 82.4% | SK-MEL-28 melanoma 102% | SK-MEL-2 melanoma 108%
active: LOX IMVI melanoma -57.1%

CC(=S)NC(=O)C(=O)/C=C1/NC(=O)C(=O)S1
inactive: HT29 colon 110% | SNB-75 CNS 95.5% | SNB-19 CNS 106% | U251 CNS 111% | PC-3 prostate 99.6% | SK-MEL-5 melanoma 104% | UACC-62 melanoma 99.9% | LOX IMVI melanoma 99.7% | SK-MEL-28 melanoma 106% | SK-MEL-2 melanoma 103%

CCCCC(O)(c1ccc(Cl)cc1)C(CN1CCOCC1)c1ccc(Cl)cc1 (stereo not given)
inactive: HT29 colon 53.7% | SNB-75 CNS 39.6% | SNB-19 CNS 60.1% | U251 CNS 23.1% | PC-3 prostate 17.6% | SK-MEL-5 melanoma 13.3% | UACC-62 melanoma 31.1% | LOX IMVI melanoma 33.9% | SK-MEL-28 melanoma 54.1% | SK-MEL-2 melanoma 50.1%

COC(=O)/C(CCC=C(C)C)=C1\[C@@H](OC(C)=O)C[C@@]2(C)[C@H]1C[C@@H](O)[C@H]1[C@@]3(C)CC[C@H](NC(=O)c4cnccn4)[C@@H](C)[C@@H]3CC[C@@]12C
inactive: HT29 colon 99% | SNB-75 CNS 86.3% | SNB-19 CNS 96.5% | U251 CNS 98.3% | PC-3 prostate 86.2% | SK-MEL-5 melanoma 96.5% | UACC-62 melanoma 86.6% | LOX IMVI melanoma 93.5% | SK-MEL-28 melanoma 111% | SK-MEL-2 melanoma 118%

CCCCCCn1c(=N)n(CC(O)COc2cccc(C)c2)c2ccccc21 (stereo not given)
active: HT29 colon -46.2% | SNB-75 CNS -92.1% | U251 CNS -75.7% | PC-3 prostate -11% | SK-MEL-5 melanoma -98.7% | UACC-62 melanoma -72.4% | LOX IMVI melanoma -86.3% | SK-MEL-28 melanoma -92.3% | SK-MEL-2 melanoma -79.7%
inactive: SNB-19 CNS 12.6%

NCCOc1ccccc1/C=C1\c2ccccc2-c2ccc([N+](=O)[O-])cc21
inactive: SNB-19 CNS 10.6% | PC-3 prostate 36.8% | SK-MEL-5 melanoma 30.1% | UACC-62 melanoma 20.7% | SK-MEL-28 melanoma 48% | SK-MEL-2 melanoma 78.3%
active: HT29 colon -59.7% | SNB-75 CNS -5.59% | U251 CNS -74.1% | LOX IMVI melanoma -93.8%

CCCCCCC(O)(c1ccc(F)cc1)C(CN1CCOCC1)c1ccccc1 (stereo not given)
inactive: HT29 colon 33.1% | SNB-75 CNS 32.8% | SNB-19 CNS 42% | U251 CNS 28% | PC-3 prostate 15.4% | SK-MEL-5 melanoma 52.8% | UACC-62 melanoma 22.6% | LOX IMVI melanoma 29.5% | SK-MEL-28 melanoma 68.1% | SK-MEL-2 melanoma 36.4%

COc1cc(C(C)n2cc(-c3ccccc3)nn2)ccc1OC1CCCCC1 (stereo not given)
inactive: HT29 colon 82.3% | SNB-75 CNS 68.1% | SNB-19 CNS 68.7% | U251 CNS 81% | PC-3 prostate 69.6% | SK-MEL-5 melanoma 29.9% | UACC-62 melanoma 55.7% | LOX IMVI melanoma 63.1% | SK-MEL-28 melanoma 95.1% | SK-MEL-2 melanoma 92.8%

Cn1cc(-c2ccc3ncc(-c4ccc(CC(=O)Nc5cc(C(C)(C)C)no5)cc4)nc3c2)cn1
inactive: HT29 colon 51.6% | SNB-75 CNS 43.7% | SNB-19 CNS 62.6% | U251 CNS 40.8% | PC-3 prostate 49.7% | SK-MEL-5 melanoma 28.7% | UACC-62 melanoma 42.6% | LOX IMVI melanoma 45.7% | SK-MEL-28 melanoma 53.2% | SK-MEL-2 melanoma 38.1%

Cc1nc2ccccc2c(/C=C/c2ccc(F)cc2)c1C(N)=O
inactive: HT29 colon 115% | SNB-75 CNS 85.4% | SNB-19 CNS 99.2% | U251 CNS 98.1% | PC-3 prostate 89.1% | SK-MEL-5 melanoma 95.9% | UACC-62 melanoma 96.1% | LOX IMVI melanoma 96.4% | SK-MEL-28 melanoma 117% | SK-MEL-2 melanoma 105%

COc1ccc(-c2nc(-c3ccccn3)c(-c3ccccn3)n2CC(C)C)cc1OC1CCCC1
active: UACC-62 melanoma 9.71% | SK-MEL-2 melanoma -4.88%
inactive: HT29 colon 12.2% | SNB-75 CNS 20.5% | SNB-19 CNS 24.2% | U251 CNS 11.1% | PC-3 prostate 12.6% | SK-MEL-5 melanoma 15.5% | LOX IMVI melanoma 20.8% | SK-MEL-28 melanoma 35.9%

COc1cc(/C=C/C(=O)c2c(C)nc3ccccc3c2/C=C/c2ccccc2)cc(OC)c1OC
inactive: SNB-75 CNS 14.2% | PC-3 prostate 20.5% | UACC-62 melanoma 10.5%
active: HT29 colon -1.3% | SNB-19 CNS 1.12% | U251 CNS -14.1% | SK-MEL-5 melanoma 8.08% | LOX IMVI melanoma -86.7% | SK-MEL-28 melanoma 1.27% | SK-MEL-2 melanoma -6.78%

Cn1nc(C(C)(C)C)cc1NC(=O)Cc1ccc(/C=C2\C(=O)Nc3ccccc32)cc1
active: SK-MEL-5 melanoma 5.57%
inactive: HT29 colon 58.4% | SNB-75 CNS 75.1% | SNB-19 CNS 63.9% | U251 CNS 55.5% | PC-3 prostate 42.1% | UACC-62 melanoma 41% | LOX IMVI melanoma 53.8% | SK-MEL-28 melanoma 76.7% | SK-MEL-2 melanoma 54.3%

Cc1ccc2sc3c(NCCCNCCO)nc4ccccc4c3c(=O)c2c1
active: HT29 colon -65% | U251 CNS -39.5% | UACC-62 melanoma -25.3% | LOX IMVI melanoma -27.3%
inactive: SNB-75 CNS 33.3% | SNB-19 CNS 68.5% | PC-3 prostate 39.3% | SK-MEL-5 melanoma 85.6% | SK-MEL-28 melanoma 79.8% | SK-MEL-2 melanoma 90.8%

CCOC(=O)c1sc(-c2ccc(OS(=O)(=O)C[C@]34CCC(CC3=O)C4(C)C)c(C=O)c2)nc1C
inactive: SNB-19 CNS 18% | PC-3 prostate 25.8% | SK-MEL-5 melanoma 16.8% | UACC-62 melanoma 25% | SK-MEL-28 melanoma 52.6% | SK-MEL-2 melanoma 12.8%
active: HT29 colon 6.26% | SNB-75 CNS -2.85% | U251 CNS -9.73% | LOX IMVI melanoma -32.1%

CCCCC1CCc2cccc3c(SCC(=O)N(C)c4ccc(Cl)cc4)cc[n+]1c23 (stereo not given)
inactive: HT29 colon 106% | SNB-75 CNS 109% | SNB-19 CNS 97.2% | U251 CNS 108% | PC-3 prostate 106% | SK-MEL-5 melanoma 102% | UACC-62 melanoma 96.3% | LOX IMVI melanoma 99.7% | SK-MEL-28 melanoma 105% | SK-MEL-2 melanoma 111%

COC(=O)[C@H](NC(=O)C1(C)CCC[C@]2(C)[C@H]3C[C@H]4C(C(C)C)=C[C@]3(CC[C@@H]12)[C@@H]1C(=O)CCC(=O)[C@@H]14)C(C)C (stereo not given in full)
inactive: HT29 colon 109% | SNB-75 CNS 83.7% | SNB-19 CNS 92.9% | U251 CNS 99.1% | PC-3 prostate 90.8% | SK-MEL-5 melanoma 101% | UACC-62 melanoma 84.4% | LOX IMVI melanoma 90.5% | SK-MEL-28 melanoma 99.7% | SK-MEL-2 melanoma 116%

CS(=O)(=O)Nc1ccc(C(=O)NC(C(=O)NO)c2ccc(-c3cccc(F)c3)cc2)cc1 (stereo not given)
inactive: HT29 colon 53.2% | SNB-75 CNS 24.8% | SNB-19 CNS 45.2% | U251 CNS 94.1% | PC-3 prostate 86.9% | SK-MEL-5 melanoma 48% | UACC-62 melanoma 79% | LOX IMVI melanoma 44.8% | SK-MEL-28 melanoma 91.8% | SK-MEL-2 melanoma 73.6%

Cc1ccc(C2CC(c3ccc(Nc4nc(NCCO)nc(Nc5ccc(Cl)cc5)n4)cc3)=NN2c2cc(Cl)cc(Cl)c2)cc1 (stereo not given)
inactive: HT29 colon 107% | SNB-75 CNS 85.2% | SNB-19 CNS 106% | U251 CNS 97.4% | PC-3 prostate 98.9% | SK-MEL-5 melanoma 92.4% | UACC-62 melanoma 89.5% | LOX IMVI melanoma 98.7% | SK-MEL-28 melanoma 105% | SK-MEL-2 melanoma 122%

CNCCNc1nc2ccccc2c2c(=O)c3cccc(C)c3sc12
inactive: SNB-75 CNS 38.4% | SNB-19 CNS 53.2% | U251 CNS 25.4% | PC-3 prostate 41.4% | SK-MEL-5 melanoma 46.3% | UACC-62 melanoma 42% | SK-MEL-2 melanoma 91.4%
active: HT29 colon -25.6% | LOX IMVI melanoma -85.6% | SK-MEL-28 melanoma -60.1%

COc1ccc(C)c2sc(N(Cc3cccnc3)C(=O)c3ccc(C#N)cc3)nc12
inactive: HT29 colon 16% | SNB-75 CNS 15.4% | SNB-19 CNS 12.4% | PC-3 prostate 16% | SK-MEL-28 melanoma 15.9% | SK-MEL-2 melanoma 13.1%
active: U251 CNS 1.87% | SK-MEL-5 melanoma -62.2% | UACC-62 melanoma -33.3% | LOX IMVI melanoma -7.23%

CN1CCN(c2nc(Nc3ccc(O)cc3)nc3ccccc23)CC1
inactive: HT29 colon 43.4% | SNB-75 CNS 75.2% | SNB-19 CNS 55.9% | U251 CNS 33.9% | PC-3 prostate 60% | SK-MEL-5 melanoma 46.1% | UACC-62 melanoma 49.2% | LOX IMVI melanoma 20.1% | SK-MEL-28 melanoma 66.2% | SK-MEL-2 melanoma 76.8%

COc1ccc2occ(C3=C(c4c[nH]c5ccccc45)C(=O)NC3=O)c2c1
inactive: HT29 colon 17.2% | SNB-75 CNS 16.6% | SNB-19 CNS 51.1% | U251 CNS 43.6% | PC-3 prostate 62.7% | SK-MEL-5 melanoma 47.4% | UACC-62 melanoma 37.9% | LOX IMVI melanoma 44.9% | SK-MEL-28 melanoma 58.6% | SK-MEL-2 melanoma 43.7%
